Assay results: the supplement of paper PMC8728848
The entries come from a sample that favours the strongest signals as a whole.

How the values were obtained:
Test in all cases: glycan array binding signal (z-score within array); higher = stronger binding
Conditions in all cases: glycan notation: IUPAC condensed, linker removed
[1] = target: Fuc(a1-2)Gal(b1-4)Glc6S
Procedure, shortened: (§1)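 Arrays were curated from the Consortium for Functional Glycomics database, 3228 in total, and kept only where the protein sequence was available. Binding is expressed as a within-array Z-score. This score was averaged across arrays of the same protein sequence at different concentrations or buffers and across linkers, and negative values can be read as non-binding.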

[2] = target: Fuc(a1-2)[GalNAc(a1-3)]Gal(b1-4)Glc
Procedure, shortened: as §1

[3] = target: Gal(b1-3)Gal(b1-4)GlcNAc(b1-2)Man(a1-3)[Gal(b1-3)Gal(b1-4)GlcNAc(b1-2)Man(a1-6)]Man(b1-4)GlcNAc(b1-4)GlcNAc
Procedure, shortened: as §1

[4] = target: Gal(b1-3)GlcNAc(b1-2)Man(a1-3)[Gal(b1-3)GlcNAc(b1-2)Man(a1-6)]Man(b1-4)GlcNAc(b1-4)GlcNAc
Procedure, shortened: as §1

[5] = target: Gal(b1-3)[Fuc(a1-4)]GlcNAc
Procedure, shortened: as §1

[6] = target: Gal(b1-4)GlcNAc
Procedure, shortened: as §1

[7] = target: Gal(b1-4)GlcNAc(b1-3)Gal(b1-3)GlcNAc
Procedure, shortened: as §1

[8] = target: Gal3S(b1-3)GlcNAc
Procedure, shortened: as §1

[9] = target: Gal3S4S(b1-4)GlcNAc
Procedure, shortened: as §1

[10] = target: GalNAc(a1-3)Gal
Procedure, shortened: as §1

[11] = target: GalNAc(a1-3)GalNAc
Procedure, shortened: as §1

[12] = target: GalNAc(b1-3)Gal(a1-4)Gal(b1-4)GlcNAc
Procedure, shortened: as §1

[13] = target: GlcNAc(a1-4)Gal(b1-4)GlcNAc(b1-3)Gal(b1-4)[Fuc(a1-3)]GlcNAc(b1-3)Gal(b1-4)[Fuc(a1-3)]GlcNAc
Procedure, shortened: as §1

[14] = target: GlcNAc(b1-4)GlcNAc(b1-4)GlcNAc(b1-4)GlcNAc(b1-4)GlcNAc
Procedure, shortened: as §1

[15] = target: GlcNAc(b1-4)GlcNAc(b1-4)GlcNAc(b1-4)GlcNAc(b1-4)GlcNAc(b1-4)GlcNAc
Procedure, shortened: as §1

[16] = target: GlcNAc6S(b1-3)Gal(b1-4)GlcNAc
Procedure, shortened: as §1

[17] = target: Kdn(a2-3)Gal(b1-4)[Fuc(a1-3)]GlcNAc
Procedure, shortened: as §1

[18] = target: Man(a1-2)Man(a1-2)Man(a1-6)[Man(a1-3)]Man
Procedure, shortened: as §1

[19] = target: Man(a1-2)Man(a1-3)[Man(a1-2)Man(a1-6)]Man(a1-6)[Man(a1-2)Man(a1-2)Man(a1-3)]Man
Procedure, shortened: as §1

[20] = target: Man(a1-2)Man(a1-3)[Man(a1-2)Man(a1-6)]Man(a1-6)[Man(a1-3)[Man(a1-6)]Man(a1-6)]Man(b1-4)GlcNAc(b1-4)GlcNAc
Procedure, shortened: as §1

[21] = target: Man(a1-2)Man(a1-3)[Man(a1-6)]Man(a1-6)[Man(a1-2)Man(a1-3)]Man(b1-4)GlcNAc(b1-4)GlcNAc
Procedure, shortened: as §1

[22] = target: Man(a1-2)Man(a1-6)[Man(a1-3)]Man(a1-6)[Man(a1-2)Man(a1-2)Man(a1-3)]Man(b1-4)GlcNAc(b1-4)GlcNAc
Procedure, shortened: as §1

[23] = target: Man(a1-3)[Man(a1-6)]Man
Procedure, shortened: as §1

[24] = target: Man(a1-3)[Man(a1-6)]Man(a1-6)[Man(a1-2)Man(a1-3)]Man(b1-4)GlcNAc(b1-4)GlcNAc
Procedure, shortened: as §1

[25] = target: Man(a1-3)[Man(a1-6)]Man(a1-6)[Man(a1-3)]Man(b1-4)GlcNAc(b1-4)GlcNAc
Procedure, shortened: as §1

[26] = target: Man(a1-3)[Man(a1-6)]Man(b1-4)GlcNAc(b1-4)GlcNAc
Procedure, shortened: as §1

[27] = target: Neu5Ac(a2-3)Gal(b1-4)GlcNAc6S
Procedure, shortened: as §1

[28] = target: Neu5Ac(a2-3)Gal(b1-4)[Fuc(a1-3)]GlcNAc
Procedure, shortened: as §1

[29] = target: Neu5Ac(a2-6)Gal(b1-4)GlcNAc
Procedure, shortened: as §1

[30] = target: Neu5Ac(a2-6)Gal(b1-4)GlcNAc(b1-2)Man(a1-3)Man(b1-4)GlcNAc(b1-4)GlcNAc
Procedure, shortened: as §1

[31] = target: Neu5Ac(a2-6)Gal(b1-4)GlcNAc(b1-3)Gal(b1-4)GlcNAc
Procedure, shortened: as §1

B1: MVL (Microcystis viridis), Q9RHG4 (protein)
chain: MASYKVNIPAGPLWSNAEAQQVGPKIAAAHQGNFTGQWTTVVESAMSVVEVELQVENTGIHEFKTDVLAGPLWSNDEAQKLGPQIAASYGAEFTGQWRTIVEGVMSVIQIKYTF
- glycan array binding signal (z-score) [1]: -0.234
- glycan array binding signal (z-score) [2]: -0.201
- glycan array binding signal (z-score) [3]: 1.85
- glycan array binding signal (z-score) [4]: 1.51
- glycan array binding signal (z-score) [5]: -0.232
- glycan array binding signal (z-score) [6]: -0.227
- glycan array binding signal (z-score) [7]: -0.23
- glycan array binding signal (z-score) [8]: -0.239
- glycan array binding signal (z-score) [9]: -0.243
- glycan array binding signal (z-score) [10]: -0.231
- glycan array binding signal (z-score) [11]: -0.243
- glycan array binding signal (z-score) [12]: -0.243
- glycan array binding signal (z-score) [13]: 0.006
- glycan array binding signal (z-score) [14]: 0.051
- glycan array binding signal (z-score) [15]: -0.006
- glycan array binding signal (z-score) [16]: -0.119
- glycan array binding signal (z-score) [17]: -0.121
- glycan array binding signal (z-score) [18]: -0.183
- glycan array binding signal (z-score) [19]: 7.38
- glycan array binding signal (z-score) [20]: 5.26
- glycan array binding signal (z-score) [21]: 2.01
- glycan array binding signal (z-score) [22]: 6.83
- glycan array binding signal (z-score) [23]: -0.232
- glycan array binding signal (z-score) [24]: 2.68
- glycan array binding signal (z-score) [25]: 2.72
- glycan array binding signal (z-score) [26]: 1.59
- glycan array binding signal (z-score) [27]: -0.238
- glycan array binding signal (z-score) [28]: -0.23
- glycan array binding signal (z-score) [29]: -0.241
- glycan array binding signal (z-score) [30]: 0.179
- glycan array binding signal (z-score) [31]: -0.236
